Reference: article PMC5540273 (PLoS ONE, 2017)

Tests used:
Settings in all cases: concentration: 1 μM, replicates: in singlicate; n = 1
[1] = system: EPHA1
[2] = system: EPHA2
[3] = system: EPHA3
[4] = system: EPHA4
[5] = system: EPHA5
[6] = system: EPHA6
[7] = system: EPHA7
[8] = system: EPHA8
[9] = system: EPHB1
[10] = system: EPHB2
[11] = system: EPHB3
[12] = system: EPHB4
[13] = system: EPHB6
[14] = system: ERBB2
[15] = system: ERBB3
[16] = system: ERBB4
[17] = system: T1, ERK1
T1 construct: gene MAPK3

[18] = system: T2, ERK2
T2 construct: gene MAPK1

[19] = system: T3, ERK3
T3 construct: gene MAPK6

[20] = system: T4, ERK4
T4 construct: gene MAPK4
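Also: KINOMEscan kinase panel screen.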

Structure (SMILES)	%Inh [1] [%]	%Inh [2] [%]	%Inh [3] [%]	%Inh [4] [%]	%Inh [5] [%]	%Inh [6] [%]	%Inh [7] [%]	%Inh [8] [%]	%Inh [9] [%]	%Inh [10] [%]	%Inh [11] [%]	%Inh [12] [%]	%Inh [13] [%]	%Inh [14] [%]	%Inh [15] [%]	%Inh [16] [%]	%Inh [17] [%]	%Inh [18] [%]	%Inh [19] [%]	%Inh [20] [%]
CCCNC(=O)Nc1ccc(Oc2ncnc3ccn(C)c23)cc1	0	0	0	3	12	8	0	0	1	20	0	0	5	33	1	4	0	0	2	0
Nc1nc(N)c2nc(-c3ccccc3)[nH]c2n1 [SKF-12778]	12	20	3	17	3	8	3	4	18	10	0	13	39	22	4	0	7	5	6	0
COc1cc2ncn(-c3cc(OCc4ccncc4Br)c(C(N)=O)s3)c2cc1OC [GW854278]	25	10	21	0	0	0	0	5	0	9	0	18	3	11	37	0	0	0	0	4
COc1ccc(CNC(=O)NC2CCN(c3ccnc(Nc4ccc(F)cc4)n3)C2)cc1 (stereo not drawn) [GSK1379706]	0	7	17	8	0	0	1	16	16	30	6	16	30	41	47	2	6	14	14	0
CN1C(=O)C(Nc2ccccc2)=C(c2ccccc2)C1=O [SB-300079]	0	0	0	0	4	0	0	0	17	0	0	0	0	20	28	18	0	10	9	31
O=c1cc(N2CCOCC2)nc2n(Cc3ccc(F)c(Cl)c3)ccn12 [GSK2297099]	12	0	18	3	0	0	6	6	7	0	8	15	5	0	0	24	0	0	0	25
Cc1cccc(-c2nc(Nc3ccc4c(cnn4C)c3)c3ccccc3n2)n1 [GW876731]	6	0	0	0	1	0	0	0	3	6	0	0	13	0	0	8	0	0	0	0
CCC(=O)c1c(-c2ccccc2)c2cc(Cl)ccc2c(=O)n1Cc1ccc(C(=O)O)cc1	0	0	7	7	0	6	0	4	9	0	5	0	0	16	0	0	0	5	0	0
Nc1nccc2scc(-c3ccc4c(c3)CCN4C(=O)Cc3ccccc3)c12 [GSK2576924]	9	6	38	4	0	2	4	15	0	14	4	22	88	31	0	8	0	0	0	33
O=C1NC(=O)C(c2ccccc2)=C1Nc1cccc(O)c1 [SB-390534]	24	0	8	0	0	10	16	0	0	0	0	0	0	0	0	3	0	0	0	0
CCC(=O)c1c(-c2ccccc2)c2cc(Cl)ccc2c(=O)n1Cc1cc(S(C)(=O)=O)n(CCC(C)(C)O)n1	0	22	4	17	11	34	10	12	6	18	9	0	21	0	7	20	12	32	14	14
COc1cc(Nc2nccc(N3CCC(NC(=O)C4COc5ccccc5O4)C3)n2)cc(OC)c1OC (stereo not drawn) [GSK1379761]	1	17	1	2	0	0	0	5	6	8	0	7	93.9	50	37	30	0	0	5	15
COc1cccc(C2=C(N(C)c3ccccc3)C(=O)NC2=O)c1 [SB-334865]	0	4	0	16	0	0	5	7	18	14	3	0	11	41	0	0	7	0	0	46
COC(=O)c1c(-c2ccccc2)c2cc(Br)ccc2c(=O)n1Cc1ccc(NC(=O)CCC(=O)O)cc1	24	0	4	12	7	31	5	12	5	7	19	13	14	57	0	0	0	29	3	3
Cc1cccc(-c2cc(-c3c[nH]nc3-c3ccccn3)ccn2)c1 [GW679395]	38	7	0	22	0	13	0	13	33	17	25	22	74	19	0	36	0	0	0	19
Cc1ccc(Oc2ccc(Nc3ncnc4cc[nH]c34)cc2C)cn1	13	16	3	22	16	26	0	0	5	7	26	28	53	100	24	29	0	26	0	7
C[C@@H]1CC[C@H](C(=O)NC2CCCCC2)CN1c1cc(-c2ccc3c(N)n[nH]c3c2)nc(N)n1 [GSK2291363]	6	23	18	12	11	10	8	22	26	8	20	21	96.7	21	0	35	14	25	21	28
Nc1n[nH]c2ncc(-c3ccccc3)cc12 [SB-517081]	0	2	0	0	0	0	5	10	18	14	9	9	39	24	0	0	3	0	0	23
Cc1ccc(-c2ccc3c(ccc4sc5c(c43)NC[C@@H](C)N=C5N(C)C)n2)cn1	0	0	0	0	0	0	0	0	0	0	0	0	15	8	0	3	0	0	1	14
Nc1n[nH]c2nnc(-c3ccccc3)c(-c3ccccc3)c12 [GW554060]	15	6	0	12	0	28	0	10	9	0	43	8	17	27	16	32	0	0	3	0
COc1cc(Nc2nccc(N3CCC(NC(=O)C(C)c4ccc(Cl)cc4)C3)n2)cc(OC)c1OC (stereo not drawn) [GSK1379757]	4	23	0	22	0	18	2	14	0	0	23	11	94.7	61	0	26	0	0	5	12

Structure (SMILES)	%Inh [1] [%]	%Inh [2] [%]	%Inh [3] [%]	%Inh [4] [%]	%Inh [5] [%]	%Inh [6] [%]	%Inh [7] [%]	%Inh [8] [%]	%Inh [9] [%]	%Inh [10] [%]	%Inh [11] [%]	%Inh [12] [%]	%Inh [13] [%]	%Inh [14] [%]	%Inh [15] [%]	%Inh [16] [%]	%Inh [17] [%]	%Inh [18] [%]	%Inh [19] [%]	%Inh [20] [%]
COc1ccc(-n2cnc3c(N)ncnc32)cc1 [SKF-97236]	0	13	0	0	4	0	1	10	19	0	0	0	1	7	0	1	14	9	0	0
CCC(=O)c1c(-c2ccccc2)c2cc(Cl)ccc2c(=O)n1Cc1cc(S(C)(=O)=O)n(CC(N)=O)n1	0	15	0	0	0	0	0	0	0	0	0	0	15	39	0	0	0	0	0	0
Cc1nnc(-c2ccc3ncn(-c4ccc(S(C)=O)cc4)c3c2)o1 (stereo not drawn)	0	0	5	46	17	50	1	0	1	15	35	6	3	29	0	11	0	26	0	15
Cn1c(=O)c(F)c(Nc2ccc(I)cc2F)c2c(=O)n(OC[C@H](O)CO)cnc21	36	15	0	16	5	12	14	19	20	34	17	32	0	0	41	3	0	8	9	7
CCn1c(-c2ccoc2)nc2cnccc21 [SB-733887]	9	0	0	9	0	7	12	24	19	0	17	0	26	8	14	0	0	0	12	11
CC(C)(C)c1ccc(C(=O)Nc2cn3cc(-c4ccccc4)ccc3n2)cc1	0	0	6	6	0	0	0	0	11	0	3	0	0	50	0	4	0	0	0	6
Cc1nn2c(=O)cc(N3CCOCC3)nc2n1Cc1cccc(Cl)c1Cl [GSK2342769]	10	10	0	21	0	18	0	6	0	0	16	16	0	0	0	0	0	0	0	5
Cl.NS(=O)(=O)c1cccc(Nc2cc(-c3ccc(F)cc3)n[nH]2)c1 [GW824645]	0	0	0	0	0	0	0	21	0	0	0	0	0	4	17	0	0	0	0	0
O=C(Nc1n[nH]c2nc(-c3ccccc3)c(Cl)cc12)C1CC1 [SB-734909]	19	24	17	8	0	13	17	21	0	0	7	15	48	6	32	0	0	0	0	0
COc1cc(OC)cc(-c2cc3cnc(N)nc3nc2NC(=O)NC(C)(C)C)c1	28	0	0	0	0	0	0	0	0	0	0	0	24	4	0	4	0	0	0	4
Cc1ccccc1COc1cc(-n2cnc3cc(Cl)ccc32)sc1C(N)=O [GW813349]	9	6	0	0	0	0	0	0	14	19	0	10	17	14	54	0	1	0	0	0
CCCC(=O)Nc1n[nH]c2ncc(-c3cccc4ccccc34)cc12 [SB-642057]	0	0	0	2	0	0	4	1	15	19	0	0	41	11	0	26	8	0	0	22
Cc1nnc(-c2ccc(C)c(-c3ccc(C(=O)O)cc3)c2)o1 [GW608005]	0	0	0	18	0	9	0	0	8	0	6	5	0	36	0	76	0	0	0	0
O=C(NCCNc1ccnc(Nc2ccc(F)cc2)n1)Nc1ccc2c(c1)OCO2 [GSK1379882]	15	0	0	0	0	0	0	0	18	0	0	0	38	9	10	7	0	0	9	22
Nc1ncnc2c1ncn2-c1ccc(Cl)cc1 [AH2635]	0	12	0	0	0	0	0	3	9	0	3	7	10	53	1	50	0	0	18	0
COc1ccc(-c2cc3c(C)nc(N)nc3n([C@H]3CC[C@H](O)CC3)c2=O)cn1	12	8	0	0	0	0	0	0	0	0	0	0	4	0	0	0	0	0	0	5
CN1C(=O)C(Nc2cc(Cl)c(O)c(Cl)c2)=C(c2ccc(Cl)cc2)C1=O [SB-404321]	0	0	4	0	8	0	0	0	0	15	0	0	0	24	0	0	0	9	0	0
COC(=O)c1c(-c2ccccc2)c2cc(C)ccc2c(=O)n1Cc1ccccc1	0	0	14	61	0	75	0	0	0	2	45	1	0	5	0	0	0	9	0	0
CCn1c(-c2nonc2N)nc2ccccc21 [SB-693162/GW549034]	0	0	10	0	0	0	0	0	0	0	0	0	45	0	4	0	0	10	0	0
Cc1nc(N(C)[C@H]2CN(C(=O)CC#N)CC[C@H]2C)c2cc[nH]c2n1	0	0	28	20	2	0	10	12	8	0	6	9	19	7	0	0	8	13	5	19
CCc1ccc(-c2ccc3c(c2)-c2nn(C)cc2S(=O)(=O)N3C)cc1	4	25	0	0	0	0	0	0	0	0	0	0	12	2	24	0	3	0	0	0
